HT1080 IDH1KD tx: HT-1080 IDH1 knockdown cell toxicity (counter line). 360,000 tested, 2% active. HT-1080 IDH1 knockdown viability, ATP luminescence, 48 h. Potency, µM (series often up to 46.1 µM), for inactives: at the top dose activity, negative = toxicity, most hits filed as cytotoxic;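 further: potency means the concentration at half of the fitted maximal effect; 0% = DMSO wells and -100% = cell-free medium wells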
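Cytotoxicity counter-line: IDH1KD HT-1080, 48 h, CellTiter-Glo. Curves classed by r2, magnitude and activity.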
IL-1B inflam inh: blocks inflammasome-driven IL-1 beta release; THP-1 LPS/ATP IL-1B secretion, AlphaLISA, 16 h; hits give low values; activity change, % at 57.5 µM; 360,000 tested, 4.7% active; AID 743279; in the data active means activity change below about -50%; inconclusive means mostly about -30% to -49%
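THP-1 cells pretreated 1 hr with compounds (up to 57.5 uM final), then stimulated with LPS (250 ng/mL final) plus ATP (1.25 mM final); secreted IL-1B measured by AlphaLISA after 16 hr, decreased signal indicating inhibition.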
DT40 TDP1 CPT: growth inhibition of DT40 Tdp1-/-;hTDP1 cells with camptothecin (screen for TDP1 inhibitors). 420,000 tested, 12% active. AID 686979. chicken DT40 Tdp1-/-;hTDP1 cells + 20 nM CPT, ATP luminescence, 48 h. Potency, µM (doses to about 46.2 µM), for the others: top-dose activity change, negative = growth inhibition, usual class: inhibitors; further: potency means the concentration at half of the fitted maximal effect; nearly all actives have a fitted effect of over 55% in size
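Cell growth measured by CellTiter-Glo luminescence after a minimum 48 h, 37 C compound exposure with 20 nM CPT in Tdp1-knockout DT40 cells stably expressing hTDP1, seeded 400/well; qHTS titration format.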
ELG1 DNA repair: ELG1-dependent DNA repair inhibition. HEK293T ELG1-luciferase reporter, luminescence, 16 h; DNA damage induced by 5-fluorouridine. 330,000 tested, 2.3% active. Potency, µM (series often up to 46.1 µM), for the others: at the top dose activity change, negative = inhibition, actives largely listed as inhibitors. AID 504467; further: potency means the concentration at half of the fitted maximal effect; nearly all actives have a fitted effect of over 55% in size
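Quantitative HTS, concentration-response format. 2,000 cells/well co-treated with 5-fluorouridine and compound, 16 hr in 5% CO2 at 37 °C; ONE-Glo luminescence read after 30 min.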
HT1080NT lethal: kills 2HG-producing HT-1080-NT fibrosarcoma cells; HT-1080-NT fibrosarcoma viability, CellTiter-Glo ATP luminescence, 48 h; Potency, µM (series often up to 46.1 µM), inactives show at the top dose activity, negative = less viability, actives largely listed as cytotoxic; 360,000 tested, 1.6% active; AID 686970;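 further: NT is the 2HG producing partner of a matched IDH1 knockdown line; potency means the concentration at half of the fitted maximal effect; 0% = DMSO-treated cells and -100% = media-only wells without cells; nearly all actives have a fitted effect of over 55% in size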
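Viability of the 2HG-overproducing fibrosarcoma line after 48 hours of compound exposure at 37 degrees C was determined by luminescence with CellTiter-Glo, and concentration-effect curves were then fitted and categorized.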
TDP1 cell noCPT: qHTS for Inhibitors of human tyrosyl-DNA phosphodiesterase 1 (TDP1): qHTS in cells in absence of CPT; DT40 Tdp1-/- hTDP1 cells, no CPT, ATP luminescence, 48 h; Potency, µM (titrated, usually from 46.2 µM), inactives show at the highest dose activity change, negative = growth inhibition, hits mostly inhibitors; 420,000 tested, 15% active; further: potency means the concentration at half of the fitted maximal effect; nearly all actives have a fitted effect of over 55% in size
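Growth of hTDP1-complemented DT40 Tdp1-knockout cells is measured by ATP luminescence after at least 48 hr compound exposure at 37 °C, with DMSO substituting for the 20 nM CPT used in the parallel screen.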
* marks the source's active call; other numbers are inactive results; ? = inconclusive; / = not tested or not shown; [ ] = remark or other dose. Hits are enriched below; roughly 19% of the tested compounds scored in any of these assays. Unless noted, the call rests on the fitted dose curve; in most records, active means well fitted curve in the direction sought with a large enough effect; inconclusive means small, poorly fitted or top-dose-only effect, or another doubt; inactive means no such curve, though single readings can be large; an effect the other way counts as inactive or inconclusive. Unless noted, on the % scale 0 is the no-effect control and ±100 the full control effect.

SMILES	HT1080 IDH1KD tx	IL-1B inflam inh	DT40 TDP1 CPT	ELG1 DNA repair	HT1080NT lethal	TDP1 cell noCPT
COc1ccc(OCCC(=O)OCC(=O)Nc2cccc(S(=O)(=O)N3CCCCC3)c2)cc1	?	-96*	?	5%	-11%	?
Cc1ccc(NC(=O)CSc2nnc(-c3cccnc3)o2)c(C)c1	13%	13	-2%	?	9%	-2%
CCc1nn(CC(=O)NC(C)CCc2ccccc2)c(=O)c2cc3c(OC)cccc3n12 (stereo not given)	/	/	-24%	/	/	-13%
COc1ccc(OC)c(C2=Nn3c(nnc3-c3ccncc3)SC2)c1	-6%	-13	?	/	?	?
CC(Nc1nc(-c2ccc3c(c2)NC(=O)CO3)cs1)c1ccccc1 (stereo not given)	?	?	18µM*	?	?	26µM*
O=C(/C=C/c1ccc(F)cc1)NCCCn1ccnc1	1%	33	-4%	14%	2%	15%
CCN(c1ccccc1)S(=O)(=O)c1cc(NC(=O)C2CC2)ccc1Cl	-3%	68	-19%	-7%	5%[9.24 µM]	-13%
COc1ccc(OC)c2sc(N3CCc4ccccc4C3)nc12	-23%	0	1%	18%	-3%	-8%
CCn1ncc(C2=NOC(C(=O)NCc3ccccc3)C2)c1C (stereo not given)	1.8µM*	57	1.2µM*	?	2.8µM*	1.6µM*
CCOC(=O)C1CCCN(c2nc3ccccc3nc2C(C#N)C(=O)NCc2ccccc2)C1 (stereo not given)	-1%	-5	?	-29%	2%	9.2µM*
COC(=O)c1ccccc1NC(=O)CN(c1ccccc1)S(=O)(=O)N(C)C	7%	-2	-16%	/	-1%	-11%
CCOC(=O)c1cnc2sc3c(n2c1=O)CCCC3	-11%	0	26µM*	-14%	-12%	15µM*
Nc1nc(Cl)nc2c1ncn2C1CC(O)C(CO)O1 (stereo not given)	?	50	0.18µM*	1%	?	?
COc1cc(NC(=O)Nc2cccn3nc(COCCO)nc23)cc(OC)c1OC	1%	-7	2%	/	11%	-21%
Cc1ccccc1OCCCC(=O)Nc1nncs1	-16%	-10	-2%	1%	-21%	-22%
CCCCN1CC(=O)N2[C@@H]3c4cc(OC)ccc4OC[C@@H]3[C@H](C(=O)OCC)[C@]2(C)C1=O	-2%	-2	-9%	/	6%	?
COc1cc(/C=N/NC(=O)c2cc(-c3cccs3)nc3ccccc23)ccc1O	?	38	9.2µM*	?	-23%	9.2µM*
Cc1cc(=O)oc2c3c(cc(OCC(=O)NCc4ccncc4)c12)OC(C)(C)CC3	-15%	-7	?	-1%	-1%	23µM*
O=C(COc1ccccc1)Nc1cccc(S(=O)(=O)N2CCCC2)c1	4%	-2	-18%	2%	4%	-27%
COc1cc2c(cc1OC)C(c1ccccc1[N+](=O)[O-])N(C(C)=O)CC2 (stereo not given)	-3%	-5	29%	7%	-20%	3%
O=C(CSc1nc(=O)n(CCN2CCOCC2)c2c1CCC2)Nc1ccc(OC(F)(F)F)cc1	-14%	-75*	13%	?	?	-25%
COc1ccc(NS(=O)(=O)c2cccc(C(=O)N3CCCCCCC3)c2)cc1	-2%	0	?	-4%	0%	15µM*
C=CCn1c(COc2ccc(F)cc2)nnc1SC(C)C(=O)NCC1CCCO1 (stereo not given)	0%	-11	-29%	-14%	4%[9.24 µM]	-22%
Cc1ccc2nc(-c3ccc(F)cc3)c(Cc3cccc(Cl)c3)n2c1	?	-1	21µM*	/	?	26µM*
